Measurements: PubChem BioAssay (NCATS)
Unmarked numbers belong to inactive results. No rule for the calls is given here.

Each molecule was assayed on HIV-1 nucleocapsid protein NCp7 (binding to TG oligonucleotide) (assay: HIV Nucleocapsid (AID 346;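 also: potency is for inhibitors that block NC binding and lower polarization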)). Conditions: HIV-1 NC / fluorescein-TGTGTGTG probe, fluorescence polarization.
Method in brief: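 Fluorescence polarization binding of 100 nM HIV-1 NC to 10 nM fluorescein-labelled TG4xF oligonucleotide. Buffer was Hepes pH 7.5 with 250mM NaCl, 1uM ZnCl2, TCEP and 2-mercaptoethanol. Compounds were incubated 1 hr at room temperature before the read.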
Potency is read from the fitted curve at half-maximal effect.

Row | Compound | Potency
1 | CN(Cc1ccco1)c1cc(-c2cccnc2)ncn1 | > 20 µM
2 | COCC(=O)N1CCC2(CCCN(C(=O)Nc3ccc(OC)cc3)C2)CC1 | > 20 µM
3 | COc1cccc(Nc2ncc3nc(C)c(=O)n(Cc4cccs4)c3n2)c1 | > 4 µM
4 | CN1CCN(c2ncc3nc(-c4ccc(Cl)cc4)c(=O)n(CCC#N)c3n2)CC1 | > 20 µM
5 | O=c1cnc2cnc(Oc3ccccc3)nc2n1C[C@H]1CCCO1 | > 20 µM
6 | COc1ccc(-c2nc3cnc(N4CCN(C)CC4)nc3n(CCC#N)c2=O)cc1 | > 20 µM
7 | O=C(c1csnn1)N1CCC2(CCCN(c3ncccn3)C2)CC1 | > 20 µM
8 | O=c1c(-c2ccccc2)nc2cnc(Nc3ccccc3)nc2n1Cc1cccs1 | > 20 µM
9 | COCC(=O)N1CCC2(CC1)CN(Cc1ccc(C#N)cc1)C2 | > 20 µM
10 | COc1cccc(Cn2c(=O)c(-c3ccc(F)cc3)nc3cnc(N(C)C)nc32)c1 | > 20 µM
11 | c1cncc(CNc2ncncc2-c2cccnc2)c1 | > 20 µM
12 | COc1ccccc1CNc1ncncc1-c1ccc(C(=O)N(C)C)cc1 | > 20 µM
13 | O=C(c1csnn1)N1CCC2(CCCN(c3cccc(-c4ccccc4)c3)C2)CC1 | > 20 µM
14 | O=C(c1cnccn1)N1CCC[C@@]2(CCN(Cc3ccccc3)C2)C1 | > 20 µM
15 | CN(C)C(=O)c1ccc(-c2cncnc2N(C)Cc2ccco2)cc1 | > 20 µM
16 | COCCn1c(=O)c(-c2cc(F)cc(F)c2)nc2cnc(OCc3ccccc3)nc21 | > 20 µM
17 | CC(C)CN1CC[C@@]2(CCCN(C(=O)c3csnn3)C2)C1 | > 20 µM
18 | COc1cccc(Nc2ncc3nc(-c4cc(F)cc(F)c4)c(=O)n(C4CC4)c3n2)c1 | > 4 µM
19 | CC(=O)N1CCC2(CCCN(Cc3nccs3)C2)CC1 | > 20 µM
20 | N#CCCn1c(=O)cnc2cnc(Oc3cccc(Cl)c3)nc21 | > 20 µM

Row | Compound | Potency
21 | CN(C)C(=O)c1ccc(-c2cc(NCc3ccccc3)ncn2)cc1 | > 20 µM
22 | CS(=O)(=O)N1CCC2(CC1)CN(c1ccccn1)C2 | > 20 µM
23 | O=C(Nc1cccc(F)c1)N1CCCC2(CCN(C(=O)c3cnccn3)CC2)C1 | > 20 µM
24 | Cc1nc2cnc(N3CCN(C)CC3)nc2n(C)c1=O | > 20 µM
25 | COc1ncc2nc(-c3cc(F)cc(F)c3)c(=O)n(C)c2n1 | > 20 µM
26 | Cc1cccc(CNc2ncncc2-c2cccc(NS(C)(=O)=O)c2)c1 | > 20 µM
27 | CN(C)c1ncc2nc(-c3ccccc3)c(=O)n(C3CC3)c2n1 | > 20 µM
28 | Cc1cnc(CNc2cc(-c3ccc(N(C)C)cc3)ncn2)cn1 | > 20 µM
29 | O=S(=O)(c1ccccc1)N1CCC2(CCCN(c3ccccc3)C2)CC1 | > 20 µM
30 | COc1ncc2nc(-c3ccc(Cl)cc3)c(=O)n(C[C@H]3CCCO3)c2n1 | > 20 µM
31 | Cc1noc(C)c1-c1ccc2ncnc(Nc3ccc(F)cc3)c2c1 | > 20 µM
32 | COc1ccc(NC(=O)N2CC[C@@]3(CCCN(C(=O)c4csnn4)C3)C2)cc1 | > 20 µM
33 | O=C(Nc1ccccc1)N1CCC2(CCNCC2)CC1 | > 20 µM
34 | COc1ccccc1CNc1ncnc2ccc(-c3cccnc3)cc12 | > 20 µM
35 | COc1cccc(Cn2c(=O)c(-c3ccc(Cl)cc3)nc3cnc(N4CCN(C)CC4)nc32)c1 | > 20 µM
36 | COc1ccccc1CNc1nc(-c2ccc(N(C)C)cc2)nc2ccccc12 | > 20 µM
37 | CN(Cc1ccco1)c1ccnc(-c2cccnc2)n1 | > 20 µM
38 | O=c1c(CCc2ccccc2)nc2cncnc2n1Cc1ccccc1 | > 20 µM
39 | CN(C)c1ccc(-c2nccc(NCc3ccccc3)n2)cc1 | > 20 µM
40 | Cn1cccc1C(=O)N1CCC[C@@]2(CCN(C(c3ccccc3)c3ccccc3)C2)C1 | > 20 µM
